# Pf Dd2 inh: blocks in vitro growth of P. falciparum Dd2. P. falciparum Dd2 growth, SYBR Green, 72 h. Potency, µM (highest dose often 28.9 µM), without a hit: top-dose activity, negative = inhibition, usual class: inhibitors. actives 4.3% (n = 120,000). AID 1347417; active means well fitted inhibition curve with a large enough effect;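 further: plate controls were DMSO vehicle for no effect and reference drug for full effect; nearly all actives have a fitted effect of over 65% in size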
#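 Readout: SYBR Green fluorescence, 485 nm excitation, 535 nm emission, after ~16 h lysis at 37C. Before that, Dd2-infected red cells (2.5% hematocrit) grew 72 h with compound, 29 uM top final concentration.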
# The depositor's hits bear a star; i = inactive; [ ] = dose if it differs, or a comment. The entries come from a sample that favours hits as a whole. Potency means the concentration at half of the fitted maximal effect.
SMILES,Pf Dd2 inh
CSCc1ccc(C(=O)N2CCN(c3ccc(C)cc3)C(=O)C2)o1,-24.8%
COc1ccc(-c2cc(N3CCCC(NC(=O)Cc4ccc(F)cc4)C3)n[nH]2)cc1 (centres undefined),-23.7%
COc1ccc(C(=O)N2C[C@@H](Oc3cccnc3)C[C@H]2C(N)=O)c(OC)n1,i
CC(C)(CC(=O)O)CC(=O)N[C@H]1C[C@H]2C(=O)Nc3ccc(/C=C/c4ccccc4)cc3C(=O)N2C1,25.8%
CC(C)CC(=O)NC[C@@H]1C[C@H](F)CN1C(=O)c1cn(CCN)nn1,-14.5%
CCOC(=O)Cn1c(=O)n(-c2cccc(Cl)c2)c2nc(-c3ccccc3Cl)nc(C(N)=O)c21,10µM*
O=C1[C@@H]2C[C@@H](CN2C2CCOCC2)Oc2ccccc2N1Cc1ccccn1,-15.5%[44.1 µM]
O=C(Nc1ccc2nc(SCCOc3ccccc3)sc2c1)c1cccs1,3.16µM*
COc1ccc(-c2nccn3cc(C(=O)NCc4cccnc4)nc23)cc1,-6.0%
CC(C)CCN1CCC2(C1)C(=NC1CCCCC1)NC(=O)N2c1cccnc1 (centres undefined),77.4%
Cc1ccccc1OCC(O)Cn1c(=N)n(CCN2CCCCC2)c2ccccc21 (centres undefined),2.82µM*
OC1(CN2CCCCC2)CCN(Cc2ccc(F)c(Cl)c2)C1 (centres undefined),8.91µM*
O=C(c1ccoc1)N1CCc2nn(Cc3ccccc3)c(=O)n2CC1,7.2%
O=C(c1cncnc1)N1C[C@@H](COCC2CC2)[C@H](c2ccncc2)C1,20.6%
O=C(CN1CCCCCC1)N1CCC(N2C(=O)C3(CCCC3)C2c2ccccc2)CC1 (centres undefined),4.47µM*
COc1nccc(N2CCC(CC(=O)N3CCCN(c4ncccn4)CC3)CC2)n1,i
Cc1ccc(C(=O)N2C(C(=O)NC(C)C)COC23CCN(C(=O)c2cccc([N+](=O)[O-])c2)CC3)cc1 (centres undefined),i
CC(C)CC(=O)N1CCC2(CC1)C(=O)N(C)c1ccccc12,41.5%
C=CCCC(CN1CCCOCC1)Oc1ccc(Cn2ccnc2)cn1 (centres undefined),i
O=C1NC2(CCN(C(=O)c3ccc(F)cc3)CC2)COc2ccccc21,-12.0%
Cc1ncccc1OCC1CN(Cc2cccc(C(F)(F)F)c2)C(=O)c2c(ccnc2-c2ccc(OCC(=O)O)cc2)O1 (centres undefined),-3.8%
O=C(CCC1N=C2c3ccccc3N=C(SCc3ccc(F)cc3)N2C1=O)N1CCN(c2ccccc2)CC1 (centres undefined),12.6µM*
O=C(CC1CCN(C(=O)c2ccccc2F)C1)NC1CC1 (centres undefined),2.1%
CC(C)c1nc2c(c(-c3ccc(O)cc3)n1)CN(C(=O)c1ccccc1)CC2,-13.2%
O=C(C[C@@H]1O[C@H](CNS(=O)(=O)c2ccc(Cl)cc2)[C@@H](O)C1O)N1CCN(c2ccccc2)CC1 (some centres undefined),i
SMILES,Pf Dd2 inh
Cc1ccc(-c2cn[nH]c2C2CCCN(Cc3cn(CCO)nc3C)C2)cc1 (centres undefined),i
Cc1cc(C)c(NC(=O)Nc2ccc3snnc3c2)c(C)c1,i
Cc1ccc(C(=O)N2CCC3(CCCCO3)CC2)cn1,21.6%
Cc1ccsc1CN1CCOc2ccc(C(=O)NCc3ccccc3F)cc2C1,i
CC1(c2ccccc2)N(Cc2cccnc2)C(=O)OC12CCN(Cc1ccccc1Cl)CC2 (centres undefined),-9.4%
O=C1NC(C(=O)N2CCOCC2)CN1Cc1ccccc1 (centres undefined),i
N#Cc1cccc(C(=O)NC2CCc3n[nH]c(=O)n3CC2)c1 (centres undefined),i
COC1CCOC2(CCN(C(=O)Nc3cccc(F)c3)CC2)C1 (centres undefined),i
c1ccc(OCc2cc(CC3(NCc4ccc5c(c4)OCO5)COC3)no2)cc1,-7.5%[44.1 µM]
Cc1nc2n(c1C(=O)NCC1CC1)CCC(Nc1ccc(F)cc1)C2 (centres undefined),-24.8%[44.1 µM]
CN(Cc1ccccc1)C(=O)c1noc(-c2ccc(F)cc2)n1,-5.8%
Cc1cc(C(=O)N2c3ccccc3CC2c2nnc(C(C)C)o2)nn1C (centres undefined),i
O=C(Cc1ccc(F)cc1)N1CC(c2nnc(-c3ccncc3)o2)C2(CCOCC2)C1 (centres undefined),3.4%
CC(=O)N1CC2(CCN(CCc3ccccn3)CC2)CC1C(=O)O (centres undefined),3.7%
Cc1cc(N2C[C@H]3CN(C(=O)CN(C)C)C[C@@]3(C(=O)O)C2)nc(N)n1,0.8%
COc1ccc(CCNC(=O)c2cc3c(=O)[nH]c(C)cn3n2)cc1OC,i
N#Cc1ccc(OCC2CN(Cc3cccc(C(F)(F)F)c3)C(=O)c3c(ccnc3-c3ccc(OCC(=O)O)cc3)O2)cc1 (centres undefined),i
COc1cccc(NC(=O)[C@@H]2C[C@H](c3ccc(F)cc3)N([S+](C)(=O)[O-])C2)c1,6.31µM*
Cc1ccc(-n2nc(C)c([C@@H]3C=C[C@@H](NCc4ccc(F)cc4)C3)c2C)cc1Cl,3.55µM*
CCOc1ccc(-c2ccnc(N3CCC(NC(C)=O)CC3)n2)cc1C(=O)O,3.4%
Cn1cc(-c2cnc3[nH]cc(CC(=O)NC4CCC4)c3c2)cn1,i
CC(=O)N1CCn2c(nn(-c3ccc(F)cc3)c2=O)C1,12.9%[44.1 µM]
CCc1ccccc1NC(=O)Cn1c(-c2ccccc2)nc(C)cc1=O,-3.8%
CC(C)OCCCN1C(=O)c2[nH]nc(-c3ccccc3O)c2C1c1ccccc1F (centres undefined),11.2µM*
O=C(NC[C@H]1OC[C@@H](NCc2ccccc2O)[C@@H]1O)Nc1ccccc1,-10.7%[44.1 µM]
SMILES,Pf Dd2 inh
C[C@@H](NC(=O)c1cccn1C)c1onc(-c2cccnc2)c1C(=O)O,i
CCCNC(=O)CC(c1ccc(F)cc1)c1c[nH]c2ccccc12 (centres undefined),-17.7%
Cn1ccnc1CN1C(=O)CO[C@H]2CN(C(=O)NCc3ccccc3)C[C@H]21,45.9%[44.1 µM]
COCCCNC(=O)c1cc2c(=O)[nH]c(C)cn2n1,21.3%
O=C(c1cc(-c2ccc(Br)cc2)n[nH]1)N1CCN(S(=O)(=O)c2ccc(Br)s2)CC1,8.91µM*
Cn1nccc1CCC(=O)N[C@@H]1CCOC[C@H]1Oc1ccccn1,-2.5%
CN(C)CCC(=O)N1Cc2ccccc2CC2(CCCCN2C)C1 (centres undefined),-34.0%
O=C(c1cncc(N2CCCC(CCc3cccc(F)c3)C2)n1)N1CCCCC1 (centres undefined),11.2µM*
CCOc1ccccc1N(C)C(=O)C1CCCN(c2ncnc3c2nc2n3CCCCC2)C1 (centres undefined),-2.2%
Cc1ccc(-c2cn3c(n2)N(C(=O)Cn2ccnc2C)CCC3)cc1,10µM*
CC#CCn1cc2c3c(cccc31)[C@H](CC(C)C)N[C@H](C(=O)NCc1cccs1)C2,-12.5%[44.1 µM]
O=C(CCC[C@H]1NC[C@@H]2CC1CN(Cc1ccccc1)C2)N1CCCC1,-5.9%
CC(C)c1noc(-c2ccn3c(CNC(=O)Cc4ccccc4Cl)nnc3c2)n1,5.01µM*
COCCN1C(=O)CC[C@]2(C(=O)N(C)CCc3ccccn3)CCCC[C@@H]12,9.4%
Cc1noc(-c2ccccc2OC2CCN(S(C)(=O)=O)C2)n1 (centres undefined),1.0%
O=C(Cc1ccc(F)cc1)NCc1nnc2cc(-c3nc(C4CC4)no3)ccn12,4.47µM*
CCOC(=O)c1ccc(NC(=O)Cn2c(N3CCc4ccccc4C3)nc(C)cc2=O)cc1,-26.3%
CC(=O)Nc1ccc(CN(CCN2CCCCC2)CC2CCCN(C3CCCC3)C2)cc1 (centres undefined),-25.6%
CCN1CCCN(C(=O)c2cccnc2)CC12CCOCC2,-5.9%
Cc1ccc(CN2C(=O)c3ccccc3Sc3ccc(C(=O)OCc4ccco4)cc32)cc1,-15.8%
COC1CCCOC12CCN(C(=O)c1ccc3n[nH]nc3c1)CC2 (centres undefined),-4.0%
CCOC(=O)C1=C(CNCc2ccccc2)NC(=O)NC1c1ccc(C)cc1 (centres undefined),10µM*

# Assay outcomes from PubChem BioAssay.
